High-throughput results: PubChem BioAssay, several laboratories
A selection: hits, their analogues and other compounds. The true share with any hit is near 2.8%.
SENP6 inh: SENP6 protease inhibition; inhibition, % at 10 µM; Q9GZR1; 1.8% of 330,000 active; Recombinant SENP6 catalytic domain, aminoluciferin luminescence;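 active means inhibition above about 50% at the single tested dose, limit read from the data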
Target sequence (Q9GZR1 628-1112 limits assumed): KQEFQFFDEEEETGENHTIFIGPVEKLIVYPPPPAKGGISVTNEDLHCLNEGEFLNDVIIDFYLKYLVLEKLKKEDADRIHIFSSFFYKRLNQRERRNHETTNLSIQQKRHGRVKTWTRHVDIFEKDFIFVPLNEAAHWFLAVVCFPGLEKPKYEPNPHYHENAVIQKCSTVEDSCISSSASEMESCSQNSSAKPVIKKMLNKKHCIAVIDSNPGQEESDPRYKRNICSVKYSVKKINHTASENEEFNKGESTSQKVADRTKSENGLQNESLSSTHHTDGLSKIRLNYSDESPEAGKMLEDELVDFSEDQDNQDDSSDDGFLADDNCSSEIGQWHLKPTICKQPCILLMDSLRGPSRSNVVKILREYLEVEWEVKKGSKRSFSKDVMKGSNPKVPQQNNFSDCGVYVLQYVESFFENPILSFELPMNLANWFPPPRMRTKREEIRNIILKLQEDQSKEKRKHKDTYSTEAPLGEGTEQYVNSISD
SENP7 inh: blocks the human protease SENP7 | Q9BQF6 | recombinant SENP7, Z-RLRGG-aminoluciferin luminescence, 40 min | inhibition, % at 5 µM | 1.5% of 330,000 active | AID 434973;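 active means inhibition above about 50% at the single test dose, limit read from the data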
HSP90 refold inh: blocks HSP90-mediated luciferase refolding in reticulocyte lysate | 0.91% of 290,000 active | inhibition, % at 5.6 µM | Rabbit reticulocyte lysate, luciferase refolding luminescence, 3 h | AID 1789;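 active means inhibition above the screen-wide mean plus 3 SD, computed separately per campaign, cut at about 16% in these data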;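 further: inhibitors lower the luminescence because luciferase stays unfolded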
SENP8 block-1: SENP8 (human) protease inhibition; 0.64% of 360,000 active; inhibition, % at 20 µM; recombinant SENP8, Nedd8 substrate fluorescence; Q96LD8; AID 602440; in the data active means inhibition mostly above about 40%, no sharp cut-off; inactive means mostly below about 27%
SENP8 block-2: blocks the human protease SENP8 | Q96LD8 | purified SENP8, Z-RLRGG-aminoluciferin cleavage, luminescence | inhibition, % at 10 µM | 1.2% of 330,000 active | AID 2540; in the data active means inhibition above about 50%
SENP8 confirm: human SENP8 inhibition, confirmed; shares compounds with SENP7 inh; Recombinant SENP8, Z-RLRGG-aminoluciferin luminescence, 60 min; inhibition, % at 12.5 µM; 40% of 6,200 active;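 active means mean inhibition across replicates above about 50%, limit read from the data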
SENP6 conf: confirmation of human SENP6 protease inhibitors; shares compounds with SENP7 inh; recombinant SENP6, Z-RLRGG-aminoluciferin luminescence; inhibition, % at 12.5 µM; 58% of 6,200 active; AID 488915
SENP7 confirm: confirmation of human SENP7 protease inhibitors. shares compounds with SENP7 inh. recombinant SENP7, Z-RLRGG-aminoluciferin luminescence, 40 min. inhibition, % at 12.5 µM. 69% of 6,200 active
Casp3 SENP sel: selectivity test for SENP inhibitors: human caspase-3 inhibition; shares compounds with SENP7 inh; purified caspase-3, Z-DEVD-aminoluciferin luminescence, 60 min; inhibition, % at 12.5 µM; 60% of 6,200 active; AID 488918;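 active means mean inhibition above about 50%, limit read from the data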
SENP luc ctr: interferes with luciferase luminescence in SENP counter-screen; shares compounds with SENP7 inh; AID 488919; Pre-incubated SENP8/Z-RLRGG-aminoluciferin, luciferase luminescence interference; inhibition, % at 12.5 µM; 39% of 6,200 active;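 active means mean inhibition above about 50% when retested at one dose, limit read from the data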
Each line names hits and unclear results; the compound was inactive in the other large screens (follow-up assays come after a bar, where shown).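 How the source made its calls, unless noted: active means mean inhibition above about 50% in the one-dose retest (limit read from the data); inactive means the rest.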

COc1cc(/C=C2\SC(=S)N(NS(=O)(=O)c3ccc(C)cc3)C2=O)ccc1O	none
c1ccc(-c2noc(-c3ccco3)n2)nc1	SENP6 inh 74.0, SENP7 inh 72.9 | SENP8 confirm 64.7 | SENP6 conf 67.5 | SENP7 confirm 92.1 | Casp3 SENP sel 91.8 | SENP luc ctr 70.0
Cc1cc(C)n(C(=O)c2ccc(NC(=O)CC(C)C)cc2)n1	none
O=C(CN1C(=O)c2ccccc2S1(=O)=O)c1ccccc1	none
COc1cccc(NS(=O)(=O)c2c(C(=O)N3CCCCCC3)c(C)n(C)c2C)c1	none
Nc1ccc(C2=Nc3cccc4cccc(c34)N2)cc1	none (no result: SENP6 inh, SENP7 inh, SENP8 block-2)
Cc1ccc(C(=O)N/C(=C/c2ccc(-c3cccc([N+](=O)[O-])c3)o2)C(=O)NC(C)(C)C)cc1	none
Nc1nn(-c2ccccc2)c2ccc([N+](=O)[O-])cc12	SENP6 inh 72, SENP7 inh 75, SENP8 block-2 54 | SENP8 confirm 75 | SENP6 conf 72 | SENP7 confirm 91 | Casp3 SENP sel 85 | SENP luc ctr 73
O=C1NC(c2cc(Cl)cc([N+](=O)[O-])c2O)Nc2ccccc21 (stereo not given)	SENP6 inh 86.7, SENP8 block-2 68.6 | SENP8 confirm inactive | SENP6 conf inactive | SENP7 confirm inactive | Casp3 SENP sel inactive | SENP luc ctr inactive
CCOc1nc(-c2ccc(OC)cc2)ccc1-c1noc(-c2ccncc2)n1	none (no result: SENP6 inh, SENP7 inh, HSP90 refold inh, SENP8 block-2)
CCC1CCCCN1CCCNC(=O)C1CCN(c2ncnc3c2nc2n3CCCCC2)CC1 (stereo not given)	none
CCOCC(=O)Nc1cc(C(=O)Nc2cc(C)cc(C)c2)ccc1Cl	SENP7 inh 92.8, SENP8 block-2 79.1 (no result: SENP8 block-1) | SENP8 confirm 82.6 | SENP6 conf 54.5 | SENP7 confirm 89.8 | Casp3 SENP sel 88.7 | SENP luc ctr inactive
CCOC(=O)N/N=C/c1ccccc1F	none
O=C(/C=C/c1cccc(Br)c1)c1ccc2c(c1)OCO2	SENP6 inh 76.1 | SENP8 confirm inactive | SENP6 conf inactive | SENP7 confirm inactive | Casp3 SENP sel inactive | SENP luc ctr inactive
Cc1cccc(Nc2nc3ccccc3s2)c1C	SENP6 inh 68.9, SENP7 inh 82.6, SENP8 block-2 65.0 | SENP8 confirm inactive | SENP6 conf 73.8 | SENP7 confirm 94.1 | Casp3 SENP sel 59.3 | SENP luc ctr inactive
CC(/C=N/N1CCN(c2ccccc2)CC1)=C\c1ccco1	SENP6 inh 96, SENP7 inh 98, SENP8 block-2 95 | SENP8 confirm inactive | SENP6 conf 87 | SENP7 confirm 91 | Casp3 SENP sel 71 | SENP luc ctr inactive
CCOC(=O)COc1ccc(-c2nnc(-c3ccccc3)o2)cc1	SENP6 inh 79, SENP7 inh 74 | SENP8 confirm inactive | SENP6 conf inactive | SENP7 confirm 68 | Casp3 SENP sel 72 | SENP luc ctr inactive
CC1CCC(C(C)C)C(OC(=O)CSc2n[nH]c(=O)[nH]c2=O)C1 (stereo not given)	SENP8 block-2 51 | SENP8 confirm inactive | SENP6 conf inactive | SENP7 confirm inactive | Casp3 SENP sel inactive | SENP luc ctr inactive
O=C(c1cc([N+](=O)[O-])ccc1N1CCCCC1)N1CCCCC1	none
Cc1[nH]c2ccccc2c1/C=C/c1nc2ccccc2c(=O)[nH]1	none
COc1ccc(/C=C2/CCOC2=O)cc1	none
N#CCSc1ccc(-c2nc3ccccc3[nH]2)cn1	SENP7 inh 68.0 | SENP8 confirm 71.1 | SENP6 conf 68.4 | SENP7 confirm 89.1 | Casp3 SENP sel 82.1 | SENP luc ctr 73.5
C(/C=C/c1ccccc1)=N/N1CCN(c2ccccc2)CC1	SENP7 inh 61 | SENP8 confirm inactive | SENP6 conf inactive | SENP7 confirm inactive | Casp3 SENP sel inactive | SENP luc ctr inactive
